Screens from PubChem.
Rows were chosen to be rich in hits. Some 12% of all compounds tested hit in one or more screens of this group.
INS promoter inh – inhibitors of insulin promoter-driven GFP, primary screen, imaging, TRM-6 cells (human fetal islet line), eGFP reporter, cell count. inhibition, % at 2 µM. AID 1273, 2008. reporter expression induced with tamoxifen. 130,000 tested, 0.9% active;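 active means inhibition above the mean plus 3 SD, with well images judged a real hit on visual review, cut at about 60% in these data, passing the limit was not always enough; inconclusive means inhibition over the cutoff but images rejected on review; inactive means inhibition not above the cutoff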
WT yeast gro inh – growth inhibition of WT strain, primary screen, mitochondrial fusion inhibitor project, WT and mutant strains, chemical genetic | mitochondrial fusion phenotypic screen | inhibition, % at 10 µM | 190,000 tested, 2.1% active | AID 1362, 2008; in the data active means inhibition above about 58%; tested in S. cerevisiae
L major viab – Leishmania major promastigote growth inhibition, primary screen | Leishmania major promastigotes, resazurin fluorescence viability | inhibition, % at 10 µM | 200,000 tested, 9% active | AID 1063, 2008; in the data active means inhibition above about 50%;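 further: promastigotes grown with compound for 44 hours at 28 °C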
ROMK primary – ROMK potassium channel modulators, primary screen, cell-based, thallium flux, MLSMR library; Tet-inducible ROMK, thallium flux fluorescence; actives lie on both sides; B-score at 10 µM; 130,000 tested, 2% active; AID 1918, 2009;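 active means signal ratio slope over the read window, or its plate-corrected B-score, at least 3 SD from the plate mean, either direction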;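 further: B-score of the F/F0 ratio slope over 7 to 12 s after thallium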
Target sequence (P48048 whole entry, looked up): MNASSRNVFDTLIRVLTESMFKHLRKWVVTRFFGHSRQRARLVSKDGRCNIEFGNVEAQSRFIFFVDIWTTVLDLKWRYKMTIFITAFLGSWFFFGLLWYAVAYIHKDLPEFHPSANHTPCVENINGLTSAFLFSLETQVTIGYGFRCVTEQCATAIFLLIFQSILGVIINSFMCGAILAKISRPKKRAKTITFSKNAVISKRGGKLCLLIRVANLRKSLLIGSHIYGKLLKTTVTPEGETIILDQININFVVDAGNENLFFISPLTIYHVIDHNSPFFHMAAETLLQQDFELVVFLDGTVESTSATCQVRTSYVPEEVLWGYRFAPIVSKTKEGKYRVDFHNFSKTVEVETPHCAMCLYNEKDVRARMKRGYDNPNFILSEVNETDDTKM
Insulin prom up – insulin promoter activators in MIN6 cells, imaging, high-content screening, mouse beta cells; MIN6 insulin promoter-GFP reporter; active compounds read high; z-score at 5 µM; 190,000 tested, 0.3% active; AID 1625, 2009;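 active means z-score above 3 at 5 µM with at least 500 cells counted in the well; inconclusive means wells under 500 cells, flagged as cytotoxic or low count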
Cl transport mod – KCC2 cotransporter modulators, thallium flux, primary screen, cell-based, HEK293 KCC2, FluoZin-2 fluorescence, MLSMR; Solute carrier family 12 member 5 (Homo sapiens), Q9H2X9; KCC2 cells, thallium flux FluoZin-2 fluorescence; B-score of Tl+ flux slope (higher = more flux/activation; lower = inhibition) at 10 µM; 190,000 tested, 2.2% active;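 active means thallium flux slope and its plate-corrected score both differing from the plate sample mean at a set confidence after two filtering rounds, in either direction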;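 further: slope of fluorescence scaled to starting intensity during 10 to 20 s after thallium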
A number is an active result; - = inactive; ? = inconclusive; . = no result given.

SMILES	INS promoter inh	WT yeast gro inh	L major viab	ROMK primary	Insulin prom up	Cl transport mod
CC1CCN(C(=S)NC(=O)c2ccccc2)CC1	-	-	-	-	-	36
O=C(CN1CCCCCC1)Nc1ccc(Oc2ccccc2)cc1	.	-	62.2	-	-	-
O=C(/C=C/c1ccc(Cl)cc1Cl)N(Cc1ccc(Cl)cc1)C1CCS(=O)(=O)C1 (stereo not drawn)	-	59	88	-	-	-
COc1cc(OC)c(-c2nn3c(C4CCCCC4)nnc3s2)cc1OC	-	-	56.5	.	-	-
Cc1ccc(N(CC(O)Cn2nc(C)cc2C)S(=O)(=O)c2ccc3ccccc3c2)cc1 (stereo not drawn)	-	-	76	.	-	-
O=C(COc1ccccc1F)N1c2ccccc2CCc2ccccc21	.	-	-	.	-	-
CCc1cccc(CC)c1NC(=O)CN1CCN(c2ccccc2)CC1	.	-	-	-	-	-
Cc1ccc2[nH]c3c(c2c1)CN(C(=O)CN1CCN(Cc2ccc4c(c2)OCO4)CC1)CC3	.	-	95	.	-	.
CN(c1ccccc1)S(=O)(=O)c1cccc(NC(=O)Cn2cnc3ccccc3c2=O)c1	-	-	98	-	-	-
CCOC(=O)N1CCN(C(=O)CSCc2ccccc2)CC1	-	-	51	.	-	-
O=C(Cn1c(=O)oc2cc(S(=O)(=O)N3CCCC3)ccc21)N1CCN(C2CCCCC2)CC1	.	-	84.8	.	-	.
O=c1c2c(-c3ccccc3)csc2ncn1/N=C/c1c2ccccc2cc2ccccc12	-	-	100	-	-	-
CCOc1ccccc1NC(=O)/C(C#N)=C/c1c(C)nn(-c2ccc(F)cc2)c1Cl	-	-	73	.	-	-
COc1ccc(CC(=O)NNC2=Nc3cccc4cccc2c34)cc1OC	.	.	.	-	-	-
COc1ccccc1C(=O)Nc1ccon1	-	-	-	.	.	.
CCCc1cnc(N2CCN(C(=O)c3c(-c4ccccc4)noc3C)CC2)nc1	.	.	.	.	-	-
CN(CCc1ccccn1)C(=O)CCC1CCCN(C(=O)c2ccsc2)C1 (stereo not drawn)	.	-	-	-	-	.
Cc1cccc(NNC(N)=S)c1	.	-	-	-	-	-
Cc1cc(C)cc(NS(=O)(=O)c2ccc(NC(=S)NC(=O)c3cccs3)cc2)c1	-	-	96	-	-	-
CCOC(=O)Cc1cc(=O)n2[nH]c(-c3ccc(C)cc3)cc2n1	-	-	-	-	.	-
C=CCSc1nnc(NC(=O)c2nc(SCC)ncc2Cl)s1	-	-	-	.	.	.
COc1ccc(Br)cc1CN(C)CC(=O)Nc1cccc(S(N)(=O)=O)c1	-	-	-	-	-	.
Cc1ccc(Nc2c(-c3ccccc3)nc3cnccn23)cc1	.	-	-	-	-	-
CN(C)CC#CCC(O)(c1ccccc1)c1ccccc1	.	.	.	-	-	-
Cc1ccc2c(C)c(C(=O)N(Cc3cccs3)C3CCS(=O)(=O)C3)oc2c1 (stereo not drawn)	-	-	88	-	-	-
SMILES	INS promoter inh	WT yeast gro inh	L major viab	ROMK primary	Insulin prom up	Cl transport mod
COc1ccc2c(c1)CC/C(=C/c1ccncc1)C2=O	-	-	75	-	-	-
Cc1ccc(C2C(C(=O)c3cccs3)=C(O)C(=O)N2c2cccc(C)n2)cc1 (stereo not drawn)	.	.	.	.	-	-
Cc1cc(NC(=S)Nc2ccc(C)c(Cl)c2)n[nH]1	.	75	-	-	-	-
CC(=O)NC1(C(F)(F)F)C(=O)NC(C)=C1C#N (stereo not drawn)	-	-	-	-	-	.
O=C(Nc1cccc(C(F)(F)F)c1)c1ccccc1NC(=O)C1CCCCC1	-	-	57	.	-	-
C=CCn1c(COc2ccccc2-c2ccccc2)nnc1SCC(=O)NC(=O)NCc1ccco1	-	94.6	-	-	-	-
O=C(CNC(=O)c1ccco1)NCC(=O)OCc1ccc(C(=O)Oc2ccc(Cl)cc2)cc1	-	-	-	.	-	.
C=CCN1C=C/C(=C\C=C(C#N)C#N)c2ccccc21	-	-	70	.	-	-
CN(C)C(=O)C(CCN1CCC(O)(c2ccc(Cl)cc2)CC1)(c1ccccc1)c1ccccc1	-	-	97	.	.	-
Cc1ccc(/C=C2\SC(=S)N(C(Cc3ccccc3)C(=O)O)C2=O)cc1 (stereo not drawn)	-	-	-	-3	-	-3.5
Cc1ccc(Nc2nnc(SCC(=O)N(C)C3CCS(=O)(=O)C3)s2)cc1 (stereo not drawn)	-	-	56	-	-	-
Cc1csc2nc(CNS(=O)(=O)c3cccnc3)cn12	-	.	-	-	.	.
O=C(c1ccco1)N1CCCC(c2nc(-c3ccc(S(=O)(=O)NCc4ccccc4)cc3)no2)C1 (stereo not drawn)	.	-	-	-	.	-
N#CCSc1nnc(Nc2ccccc2)s1	-	-	65	-	-	-
CC1CC(C)CN(c2ncc3c(n2)CC(c2ccccc2)CC3=O)C1 (stereo not drawn)	-	71	-	-	-	.
COc1ccc(OC)c(NC(=O)CC2SC(=Nc3ccccc3)N(CCc3ccccn3)C2=O)c1 (stereo not drawn)	.	-	55	.	-	-
Cc1cc(C)c2cc3c(ccn3C3OC[C@H](O)[C@H](O)[C@H]3O)cc2n1 (stereo partly drawn)	-	-	-	.	-	-
Cc1ccc(-c2nc(CSCC(=O)NCCCN3CCOCC3)c(C)o2)cc1	.	-	53	-	-	-
O=C(Nc1ccccn1)C(F)(F)C(F)(F)C(F)(F)C(F)(F)C(=O)Nc1ccccn1	-	-	69.8	-	-	-
Cc1ccc(-c2nn(C)c(=O)c3ccccc23)cc1S(=O)(=O)NCCN1CCOCC1	-	-	65	-	-	.
O=C(CN1CCCCC1)NNc1nc(-c2ccccc2)c2cc(Cl)ccc2n1	-	-	-	-	-	-
Cn1nc([N+](=O)[O-])c2c(-c3nc4ccccc4s3)c(N)n(C3CCCCC3)c2c1=O	-	-	-	-	-	.
O=C(c1ccc(CS(=O)(=O)c2ccc(Br)cc2)o1)N1CCCCCC1	.	-	-	.	-	-
CN(c1ccccc1)S(=O)(=O)c1cccc(NC(=O)CN2CCc3ccccc3C2)c1	.	-	-	-	-	-
CC(=O)N=c1c(C#N)cc2c(=O)n3ccccc3nc2n1CCCOC(C)C	.	.	.	.	.	-
SMILES	INS promoter inh	WT yeast gro inh	L major viab	ROMK primary	Insulin prom up	Cl transport mod
CN(C)c1ccc(NC(=O)CN2CCC(O)(c3ccccc3)CC2)cc1	.	-	-	-	-	-
Cc1c(NC(=S)N/C(=N/S(=O)(=O)c2ccccc2)c2ccccc2)c(=O)n(-c2ccccc2)n1C	.	.	.	-	.	-
COc1ccc2[nH]c(=O)c(CN(CCc3cccc(C)c3)C(C)=O)cc2c1	-	-	-	-	-	-
Cc1ccc(C)c(NC(=O)CN(C)C(=O)COc2ncnc3sccc23)c1	-	-	58	-	-	-
Cc1ccccc1Nc1cc(C)c2c(O)cccc2n1	-	58	75	-	-	-
O=C(CN1C(=O)COc2ccc(S(=O)(=O)N3CCOCC3)cc21)NCc1ccccn1	.	.	.	-	-	-
Cc1cc2nc(NC3=NCN(CCN4CCOCC4)CN3)nc(C)c2cc1C	.	.	.	.	-	.
